HT1080NT lethal – kills 2HG-producing HT-1080-NT fibrosarcoma cells; HT-1080-NT fibrosarcoma viability, CellTiter-Glo ATP luminescence, 48 h; Potency, µM (series often up to 46.1 µM), usual class: cytotoxic; actives 1.6% (n = 360,000); AID 686970;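 also: NT is the 2HG producing partner of a matched IDH1 knockdown line; nearly all actives have a fitted effect of over 55% in size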
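HT-1080-NT; 750 cells/well; 5% FBS RPMI; 48 h compound, 37 degrees C; CellTiter-Glo luminescence; curve fitting and curve-class assignment.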
KB-V1 MDR tox – kills drug-selected multidrug resistant KB-V1 cells; actives 3.4% (n = 400,000); KB-V1 MDR cells viability, CellTiter-Glo, 72 h; Potency, µM (series often up to 46.1 µM), hits mostly cytotoxic; also: nearly all actives have a fitted effect of over 60% in size
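KB-V1 MDR subline cells in DMEM (phenol-red free, 10% FBS) exposed to compounds in qHTS concentration series for 72 h at 37 degrees C. Viability read by CellTiter-Glo luminescence; concentration-effect curves fitted after normalization and correction.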
HT1080 IDH1KD tx – kills HT-1080 cells with IDH1 knockdown. HT-1080 IDH1 knockdown viability, ATP luminescence, 48 h. Potency, µM (titrated, usually from 46.1 µM), hits mostly cytotoxic. actives 2% (n = 360,000)
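IDH1KD HT-1080 cells, 750/well, RPMI + 5% FBS; compound pinned after 2 h settling; 48 h, 37 °C; CellTiter-Glo luminescence; % activity normalised to DMSO and no-cell wells; curves fitted, classed by r2 and efficacy.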
DT40 TDP1 CPT – DT40-hTDP1 cell growth loss with CPT. actives 12% (n = 420,000). chicken DT40 Tdp1-/-;hTDP1 cells + 20 nM CPT, ATP luminescence, 48 h. Potency, µM (series often up to 46.2 µM), actives largely listed as inhibitors; also: nearly all actives have a fitted effect of over 55% in size
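Cell growth measured by CellTiter-Glo luminescence after a minimum 48 h, 37 C compound exposure with 20 nM CPT in Tdp1-knockout DT40 cells stably expressing hTDP1, seeded 400/well; qHTS titration format.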
TDP1 cell noCPT – qHTS for Inhibitors of human tyrosyl-DNA phosphodiesterase 1 (TDP1): qHTS in cells in absence of CPT | DT40 Tdp1-/- hTDP1 cells, no CPT, ATP luminescence, 48 h | actives 15% (n = 420,000) | Potency, µM (titrated, usually from 46.2 µM), hits mostly inhibitors | AID 686978, 2013; also: nearly all actives have a fitted effect of over 55% in size
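Growth kinetics read by CellTiter-Glo luminescence after ≥48 hr at 37 °C. Cells: DT40 Tdp1-/- stably carrying human TDP1, 400 per well, compound exposure in the absence of CPT (DMSO vehicle).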
KB-3-1 tox – kills parental KB-3-1 adenocarcinoma cells | Potency, µM (doses to about 46.1 µM), actives largely listed as cytotoxic | actives 1.4% (n = 400,000) | AID 1347075 | KB-3-1 viability, CellTiter-Glo ATP luminescence, 72 h; also: nearly all actives have a fitted effect of over 60% in size
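Viability of parental KB-3-1 cells, measured by CellTiter-Glo luminescence, followed a 72 h incubation at 37 °C with pinned compounds in phenol-red-free DMEM containing 10% FBS.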
A number is an active result; – = inactive; ? = inconclusive; · = no result given; [ ] = another dose, or the depositor's remark. Hits are enriched below; roughly 19% of the tested compounds scored in any of these assays. Calls follow the shape of the dose curve; as a rule, active = well fitted curve in the direction sought with a large enough effect; inconclusive = small, poorly fitted or top-dose-only effect, or another doubt; inactive = no such curve, though single readings can be large; an effect the other way counts as inactive or inconclusive.

SMILES	HT1080NT lethal	KB-V1 MDR tox	HT1080 IDH1KD tx	DT40 TDP1 CPT	TDP1 cell noCPT	KB-3-1 tox
O=S(=O)(N/N=C/c1ccc2c(c1)OCCO2)c1ccc(Cl)cc1	–	–	–	–	–	–
COc1ccc(/C=N/NC(=O)c2nc(-c3ccccc3)cc(-c3ccccc3)n2)cc1O	?	16µM	?	13µM	16µM	?
CCC(=O)Nc1ccc2oc(-c3cccc(C)c3)nc2c1	–	?	?	7.3µM	5.8µM	–
CCCCn1c(N)c(N(CCC(C)C)C(=O)COC(=O)c2ccc3ccccc3c2)c(=O)[nH]c1=O	–	–	–	?	?	–
CC(N)=NCCCC[C@H](N)C(=O)O	·	·	·	–	–	·
Cc1ccc(NC(=O)C2CCN(S(=O)(=O)c3ccc4ccccc4c3)CC2)nc1	–	?	–	–	?	–
COc1ccc(CNc2ncncc2-c2cccnc2)c(OC)c1	·	·	·	–	–	·
CC1C(O)=C(c2ccccc2)P(=O)(Cc2ccccc2)C1C (centres undefined)	–	–	–	–	–	–
COC(=O)c1ccc(CSc2nnc(CS(=O)Cc3ccc(Br)cc3)n2-c2ccccc2)cc1 (centres undefined)	–	?	–	7.3µM	13µM	–
COc1ccc(/C=C2\COc3ccccc3C2=O)c(OC)c1	?	–	?	20.6µM	?	?
CC(C)(C#N)Cc1cc(CC(C)(C)C#N)cc(C(C)(C)C)c1	–	–	–	–	–	–
CCn1c(=O)n(CC)c2cc(N3CCCC3)c(NC(=O)c3ccc(F)cc3)cc21	–	–	–	23µM	18µM	–
COc1ccc2nc(NC(=O)C(NS(=O)(=O)c3cccc4nsnc34)C(C)C)sc2c1 (centres undefined)	?	–	?	–	?	–
CC(C)NC(=O)Nc1ccc2c(c1)C(=O)N([C@@H](C)CO)C[C@@H](C)[C@H](CN(C)Cc1ccccc1)OCCCC[C@H](C)O2	–	–	–	–	?	–
COc1cc(C(=O)NCC(c2cccnc2)N2CCc3ccccc32)cc(OC)c1OC (centres undefined)	·	–	·	?	21µM	–
CCSc1ncc(Cl)c(C(=O)Nc2ccccc2)n1	–	?	–	–	–	–
COc1ccccc1NC(=O)CN1CCN(CC(=O)Nc2ccc(OCc3ccccc3)cc2)CC1	?	?	?	?	16µM	–
CCCCCCCCCCCC[n+]1ccc(C)c2ccccc21	·	–	·	2µM	2µM	4.1µM
CN1CCN(C(=O)c2ccc(S(=O)(=O)c3ccc(Br)cc3)cc2)CC1	–	–	–	?	18.4µM	–
COc1cc(C(=O)Nc2ccc(N3CCN(C(=O)c4ccc(C)cc4)CC3)cc2)cc(OC)c1OC	–	–	–	20.6µM	14.6µM	–
COc1ccccc1NC(=O)c1cc(S(=O)(=O)N2CCc3ccccc32)ccc1F	–	–	–	18µM	?	–
C/C(=N\NC(=S)Nc1c(C)cccc1C)c1ccc(OC(F)F)cc1	?	?	?	10µM	9.2µM	?
Cc1cccc(NCc2nnc3n2CCCCC3)c1C	·	–	·	–	?	–
CCC(C)c1ccc(NC(=S)NCCn2cc(Br)cn2)cc1 (centres undefined)	–	–	–	21µM	15µM	–
O=C(N/C(=C/c1cccc([N+](=O)[O-])c1)C(=O)N1CCOCC1)c1ccccc1Br	–	·	–	–	–	·
SMILES	HT1080NT lethal	KB-V1 MDR tox	HT1080 IDH1KD tx	DT40 TDP1 CPT	TDP1 cell noCPT	KB-3-1 tox
Cc1nc(-c2ccc(O)c(O)c2)cs1	–	–	–	16.4µM	?	–
CC(=O)Nc1ccc(S(=O)(=O)N2CCN(S(=O)(=O)c3ccc(F)c(F)c3F)CC2)cc1	–	–	–	–	–	–
Cc1ccc(S(=O)(=O)NN)c(C)c1N1CCCC1=O	–	–	–	–	–	–
CC(C)C(NS(C)(=O)=O)c1nnc2n1CCN(Cc1ccc(C#CC(C)(C)O)cc1)CC2 (centres undefined)	·	·	·	–	–	·
COc1cc(/C=N/NC(=O)c2cc(-c3ccccc3OC(C)C)nc3ccccc23)ccc1O	–	12µM	?	?	1.8µM	18µM
Cc1ccc(CS(=O)(=O)Cc2ccc(C(=O)NCc3cccs3)o2)cc1	–	–	–	18.4µM	–	?
CCOc1ccc(CN(C)C(=O)CNC(=O)C2CCCCC2)cc1	–	–	–	–	–	–
COc1cc2nc(N3CCCN(C)CC3)nc(NC3CCCCC3)c2cc1OC	17.8µM	·	?	7.94µM	8.91µM	·
O=C(COc1ccc(Cl)cc1)NCc1n[nH]c(=O)c2ccccc12	–	–	–	–	–	–
O=C(Nc1cccc(-c2ccc(N3CCOCC3)nn2)c1)c1ccccc1	–	?	–	?	?	–
COc1cccc(OCC(O)CNC(C)c2ccccc2)c1 (centres undefined)	–	–	?	?	?	–
COc1ccc(-c2nc3ccc(NC(=O)CO)cc3c(=O)n2Cc2cccc(Cl)c2)cc1COc1ccc(NC(C)=O)cc1	?	·	?	11.2µM	12.6µM	·
CC(=O)c1cccc(S(=O)(=O)NC2CCSc3ccccc32)c1 (centres undefined)	–	–	–	?	12µM	–
Cc1ccccc1CNCc1c(C(=O)O)c(C)n(Cc2ccc(F)cc2Cl)c1C	·	?	·	–	–	–
CSc1ccc(CCNS(=O)(=O)c2cc(-c3cc(C)no3)ccc2C)cc1	·	·	·	?	20.6µM	·
C=CCn1c(=O)c(C(=O)NCCc2ccccc2)c(O)c2ccccc21	–	21µM	–	21µM	?	–
COc1ccccc1NC(=O)C1CCN(c2ncnc3c2nc2n3CCCCC2)CC1	–	–	–	23µM	18µM	–
O=C(Nc1ccc(-c2nc3cc(NC(=O)c4ccc(Cl)cc4)ccc3o2)cc1)c1ccc(Cl)cc1	·	–	·	–	4.1µM	–
Cc1ccc(NC(=O)CCc2ccccc2)cc1S(=O)(=O)N1CCOCC1	–	?	–	–	?	–
Cc1ccc(O)c(NC(=O)c2ccc3c(c2)C(=O)N(Cc2ccco2)C3=O)c1	–	–	–	–	–	–
CCOC(=O)CN1C(=O)CCSc2ccc(Cl)cc21	–	–	–	–	–	–
COc1ccccc1NC(=O)c1nn(C)c2c1CS(=O)(=O)c1ccccc1-2	·	–	·	–	–	–

Bioassay records as filed in PubChem BioAssay.
